TDP1 cell CPT: qHTS for Inhibitors of human tyrosyl-DNA phosphodiesterase 1 (TDP1): qHTS in cells in presence of CPT; AID 686979, 2013; chicken DT40 Tdp1-/-;hTDP1 cells + 20 nM CPT, ATP luminescence, 48 h; Potency, µM (highest dose often 46.2 µM), usual class: inhibitors; actives 12% (n = 420,000); further: nearly all actives have a fitted effect of over 55% in size
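Chicken DT40 Tdp1-/- cells complemented with human TDP1, 400 cells/well, exposed to compounds plus 20 nM camptothecin for at least 48 h at 37 C; viability read as ATP content by CellTiter-Glo luminescence.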
RORgamma inh: qHTS for inhibitors of ROR gamma transcriptional activity; Drosophila S2 Gal4-RORgamma UAS-luciferase reporter, 20 h; Potency, µM (doses to about 53.6 µM), hits mostly inhibitors; actives 5.4% (n = 310,000); AID 2551, 2010; further: nearly all actives have a fitted effect of over 60% in size
Target sequence (P51450 whole entry, looked up, the tested form may be a part): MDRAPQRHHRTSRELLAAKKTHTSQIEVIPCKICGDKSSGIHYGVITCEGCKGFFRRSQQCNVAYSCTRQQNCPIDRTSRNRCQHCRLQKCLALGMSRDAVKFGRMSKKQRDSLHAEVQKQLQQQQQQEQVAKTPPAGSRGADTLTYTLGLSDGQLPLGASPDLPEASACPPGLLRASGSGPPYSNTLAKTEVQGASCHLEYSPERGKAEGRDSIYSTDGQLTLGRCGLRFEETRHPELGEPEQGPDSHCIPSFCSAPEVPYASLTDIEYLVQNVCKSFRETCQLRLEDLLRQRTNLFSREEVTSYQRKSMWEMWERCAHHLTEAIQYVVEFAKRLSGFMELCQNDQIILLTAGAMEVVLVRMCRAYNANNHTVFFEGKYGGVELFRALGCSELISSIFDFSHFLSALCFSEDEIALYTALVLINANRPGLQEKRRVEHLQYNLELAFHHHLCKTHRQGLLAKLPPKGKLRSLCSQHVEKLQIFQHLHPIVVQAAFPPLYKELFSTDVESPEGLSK
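Luminescence from a UAS-regulated Photinus luciferase reporter in stably transfected Drosophila Schneider cells is measured; decreased signal marks ROR gamma inhibition. Fusion expression is induced by 700 uM copper sulfate for 20 hr.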
DT40 TDP1 no CPT: qHTS for Inhibitors of human tyrosyl-DNA phosphodiesterase 1 (TDP1): qHTS in cells in absence of CPT | DT40 Tdp1-/- hTDP1 cells, no CPT, ATP luminescence, 48 h | Potency, µM (titrated, usually from 46.2 µM), most hits filed as inhibitors | actives 15% (n = 420,000) | AID 686978, 2013; further: nearly all actives have a fitted effect of over 55% in size
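A cellular qHTS used chicken DT40 cells lacking endogenous Tdp1 but carrying stably transfected human TDP1. Compounds were applied without camptothecin, and cell growth kinetics were judged by ATP-dependent luminescence after ≥48 hr.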
IL-1B inflam inh: qHTS for Inhibitors of Inflammasome Signaling: IL-1-beta AlphaLISA Primary Screen; THP-1 LPS/ATP IL-1B secretion, AlphaLISA, 16 h; hits give low values; activity change, % at 57.5 µM; actives 4.7% (n = 360,000); in the data active means activity change below about -50%; inconclusive means mostly about -30% to -49%
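THP-1 cells pretreated 1 hr with compounds (up to 57.5 uM final), then stimulated with LPS (250 ng/mL final) plus ATP (1.25 mM final); secreted IL-1B measured by AlphaLISA after 16 hr, decreased signal indicating inhibition.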
LDHA block: qHTS assay for inhibitors of human lactate dehydrogenase; L-lactate dehydrogenase A chain (Homo sapiens), P00338; purified LDHA, NADH/diaphorase-resazurin fluorescence; hits give low values; activity change, % (values are at about 110 or 230 µM); actives 0.15% (n = 480,000); in the data active means activity change below about -30%; inconclusive means mostly about -25% to -30%
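Human LDH5 (2 nM) was incubated with 0.06 mM NADH and 0.2 mM pyruvate for 5 min at room temperature in Tris pH 7.4. Remaining NADH was coupled through diaphorase/resazurin, and resorufin fluorescence was read at 0 and 20 min.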
VP16 counter: VP16 counterscreen qHTS for inhibitors of ROR gamma transcriptional activity | Drosophila S2 Gal4-VP16 UAS-luciferase, luminescence, 20 h | Potency, µM (series often up to 53.6 µM), most hits filed as inhibitors | actives 3.5% (n = 310,000) | AID 2546, 2010;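 further: Gal4-VP16 expression switched on by copper sulfate through the metallothionein promoter; nearly all actives have a fitted effect of over 50% in size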
A number is an active result; n = inactive; u = inconclusive; x = not tested or not shown. Only some compounds are listed: those with a hit (about 18% of all), similar ones and a draw of the others. Unless noted, the call rests on the fitted dose curve; in most records, active means well fitted curve in the direction sought with a large enough effect; inconclusive means small, poorly fitted or top-dose-only effect, or another doubt; inactive means no such curve, though single readings can be large; an effect the other way counts as inactive or inconclusive.

SMILES	TDP1 cell CPT	RORgamma inh	DT40 TDP1 no CPT	IL-1B inflam inh	LDHA block	VP16 counter
Cc1ccc(NC(=O)c2cc(C)nc3ccccc23)c(C)c1	n	n	u	n	n	n
CCCCN(Cc1cc2cc(OC)ccc2[nH]c1=O)C(=O)c1ccco1	u	n	u	n	n	n
COc1cc(C(=O)Nc2ccc3oc(-c4ccccc4F)cc(=O)c3c2)cc(OC)c1OC	x	x	x	x	n	x
CCc1nc2sc3c(O)cc(=O)[nH]c3c2cc1C	u	n	12µM	n	n	n
COc1ccccc1NC(=O)CSc1nc(N2CCOCC2)c2c(c1C#N)CCCC2	x	x	x	x	n	x
CNc1ncnc2ccc(-c3ccc4c(c3)OCO4)cc12	23.1µM	n	18.4µM	x	x	n
CCOC(=O)c1ccc(COC(=O)CNS(=O)(=O)c2ccccc2)cc1	n	n	n	n	n	n
COc1ccc(CCNC(=S)NCCc2c[nH]c3ccccc23)cc1	u	12.6µM	u	n	n	u
Nc1ccn(Cc2ccccc2)n1	n	n	n	n	n	n
CCOC(=O)C1CCN(C(=S)Nc2ccc(C)cc2)CC1	n	u	n	n	n	n
COc1ccccc1C(=O)N/C(=C\c1ccc(Br)cc1)C(=O)NCC(=O)O	n	n	n	n	n	n
CCC(C)(C)C1CCC2(CC1)NC(=O)N(CC(=O)NCCc1c[nH]c3ccccc13)C2=O (stereo not given)	16µM	x	16µM	n	n	x
CCOC(=O)c1cc(-c2ccc(OC)cc2)n(CCC(=O)Nc2cccc(C(C)=O)c2)c1C	16µM	x	15µM	x	n	x
Cn1nc(C(=O)Nc2cccc(S(=O)(=O)N3CCCCC3)c2)c2ccccc2c1=O	u	x	u	-54	n	x
COc1cccc(-c2ccc3ncnc(NC4CC4)c3c2)c1	16.4µM	n	11.6µM	x	x	u
CCCCC(CC)CNC(=S)Nc1ccc(C)cc1C (stereo not given)	x	x	x	x	n	x
Cc1ccc(CNC(=O)c2cnn(-c3ccc(F)cc3F)c2C2CCN(C(=O)OC(C)(C)C)CC2)cc1	u	x	u	x	n	x
COC(=O)c1c(NC(=O)CN2CCC3(O)CCCCC3C2c2cc(OC)ccc2OC)sc(C)c1C (stereo not given)	13µM	u	10µM	n	n	n
OCC1CCCN(Cc2cn(Cc3ccccc3)nc2-c2cc3ccccc3o2)C1 (stereo not given)	n	n	u	-62	n	n
CC(C)c1nc2cc(NC(=O)c3ccc(=O)[nH]n3)ccc2o1	x	x	x	x	n	x
O=C1CC(c2ccc3c(c2)OCO3)c2ncn(-c3cccc(C(F)(F)F)c3)c2N1 (stereo not given)	x	x	x	x	n	x
O=C(c1cccc(F)c1)N(Cc1cccs1)C1CC1	x	x	x	x	n	x

Screening results from PubChem.
